# Shown is part of a subset that was picked to be rich in hits.
# KDM5B inhibitor = Primary screen for KDM5B Histone Demethylases FDH-coupled qHTS. Lysine-specific demethylase 5B (Homo sapiens), Q9UGL1. KDM5B demethylase, FDH-coupled NADH fluorescence (FDH is formaldehyde dehydrogenase). Potency, µM (titrated, usually from 57.7 µM), most hits filed as inhibitors. 220,000 tested, 2.6% active. AID 1347165, 2019; active means well fitted inhibition curve with a large enough effect; further: 0% is about no effect; nearly all actives have a fitted effect of over 70% in size
# Target sequence (Q9UGL1 whole entry, looked up): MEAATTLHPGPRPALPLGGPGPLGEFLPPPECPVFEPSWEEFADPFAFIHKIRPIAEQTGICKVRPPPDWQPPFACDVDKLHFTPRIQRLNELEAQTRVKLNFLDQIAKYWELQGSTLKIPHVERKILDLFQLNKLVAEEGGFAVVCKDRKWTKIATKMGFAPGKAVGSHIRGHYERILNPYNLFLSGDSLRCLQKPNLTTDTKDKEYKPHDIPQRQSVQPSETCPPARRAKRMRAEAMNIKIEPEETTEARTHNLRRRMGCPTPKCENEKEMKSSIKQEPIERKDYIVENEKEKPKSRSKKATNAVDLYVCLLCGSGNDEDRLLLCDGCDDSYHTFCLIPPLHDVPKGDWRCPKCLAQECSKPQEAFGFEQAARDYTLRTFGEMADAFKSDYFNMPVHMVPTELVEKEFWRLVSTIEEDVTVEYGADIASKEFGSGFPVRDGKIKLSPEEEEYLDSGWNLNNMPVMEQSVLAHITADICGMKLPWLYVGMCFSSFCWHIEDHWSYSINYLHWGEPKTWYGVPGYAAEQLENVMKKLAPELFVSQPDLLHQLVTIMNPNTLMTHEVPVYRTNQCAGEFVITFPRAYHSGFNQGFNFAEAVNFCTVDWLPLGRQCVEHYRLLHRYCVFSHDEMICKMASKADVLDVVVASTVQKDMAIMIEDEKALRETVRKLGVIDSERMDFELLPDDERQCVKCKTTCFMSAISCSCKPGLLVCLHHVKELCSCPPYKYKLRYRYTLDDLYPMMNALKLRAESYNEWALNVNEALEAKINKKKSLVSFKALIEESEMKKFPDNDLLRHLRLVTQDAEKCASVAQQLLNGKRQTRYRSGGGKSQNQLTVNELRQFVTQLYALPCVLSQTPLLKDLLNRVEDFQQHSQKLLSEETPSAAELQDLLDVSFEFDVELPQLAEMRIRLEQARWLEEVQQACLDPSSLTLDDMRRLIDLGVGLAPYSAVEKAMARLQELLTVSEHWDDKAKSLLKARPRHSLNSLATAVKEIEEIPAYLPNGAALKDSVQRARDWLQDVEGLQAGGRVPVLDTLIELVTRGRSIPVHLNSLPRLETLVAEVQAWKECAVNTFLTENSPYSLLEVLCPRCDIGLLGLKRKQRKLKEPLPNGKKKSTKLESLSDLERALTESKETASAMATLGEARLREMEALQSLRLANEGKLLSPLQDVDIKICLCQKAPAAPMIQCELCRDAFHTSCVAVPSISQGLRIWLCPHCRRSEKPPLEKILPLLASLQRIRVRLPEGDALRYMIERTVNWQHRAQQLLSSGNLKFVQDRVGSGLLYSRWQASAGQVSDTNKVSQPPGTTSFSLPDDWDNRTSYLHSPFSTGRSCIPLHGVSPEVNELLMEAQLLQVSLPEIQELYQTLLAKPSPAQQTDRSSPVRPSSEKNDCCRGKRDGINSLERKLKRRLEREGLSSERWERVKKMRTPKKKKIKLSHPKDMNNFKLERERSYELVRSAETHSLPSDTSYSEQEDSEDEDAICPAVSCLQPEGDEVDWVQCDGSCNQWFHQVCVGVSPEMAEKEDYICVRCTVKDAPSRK
#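 Here, H3K4me3 peptide (12.5 µM in substrate mix) is demethylated by KDM5BΔAP, 200 nM final, after 10 min compound exposure. Formaldehyde product is coupled through FDH (0.25 U/mL in mix) to NADH fluorescence; 30-min ΔRFU feeds dose-response curves.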
# * = called active by the depositor; i = inactive. Potency means the concentration at half of the fitted maximal effect.
SMILES,KDM5B inhibitor
Cn1c(=O)c2c(nc(Sc3ccccc3)n2Cc2ccccc2Cl)n(C)c1=O,i
CCCC(=O)N1CCC(C(=O)O)CC1,i
Cn1ncc(N2CCCC(C(=O)NCCCc3ccccc3)C2)cc1=O (centres undefined),i
O=C1c2cc(N3CCOCC3)nc(-c3cccc(CO)c3)c2CN1Cc1ccccc1,35µM*
CC(=O)Nc1cccc(-c2nc(-c3c(C)noc3C)cc3c2cc(C)n3CCN(C)C)c1,i
NC1CCN(Cc2ccc(C(=O)NCc3ccc(S(N)(=O)=O)cc3)c(=O)[nH]2)C1 (centres undefined),22µM*
CC(C)c1ccc(C2C(C(=O)c3cccs3)=C(O)C(=O)N2c2nncs2)cc1 (centres undefined),i
Cc1cc2nc(SCC(=O)Nc3ccc(Br)cc3F)[nH]c(=O)c2[nH]1,i
COCC(=O)NC[C@H]1CCN(Cc2ccc(C#N)cc2)C[C@H]1N(C)C,18µM*
O=C(Nc1cccc(Cl)c1)N(Cc1cccs1)c1ccccn1,i
CNC(=O)c1sc2ncccc2c1-n1cccc1,i
O=C(NCc1cccnc1)c1ccc2c(c1)N(Cc1ccccc1)C(=O)c1ccccc1S2=O (centres undefined),i
Cn1c(C(=O)NCCc2ccccn2)nc2nc(-c3ccccc3)c(Cl)cc21,35µM*
COc1ccc(CC(=O)N2CCCN(c3cc(-c4ccccc4)[nH]n3)CC2)cc1,22µM*
CCNc1ncnc2sc3c(c12)CCN(C(=O)NCCOC)C3,28µM*
Cc1ccc(-c2cc(Nc3ccccc3C(F)(F)F)nc(C)n2)cc1,i
C#CCN1CCN(CCOc2ccccc2)CC1,i
N#Cc1ccccc1Sc1ccccc1C(=O)NCCc1ccc2c(c1)OCCO2,i
COc1ccc(C)cc1NC(=O)CNC(=O)CNc1cccc(Cl)c1,i
Cc1ccc(-c2nnn(CCC(=O)Nc3sc4c(c3C#N)CCCC4)n2)cc1,i
Cc1[nH]c2ccc(C(=O)N(Cc3ccccc3F)C3CC3)cc2c1C,i
Cn1cncc1CNC(=O)c1nc(-c2cccc(N3CCOCC3)c2)cc2c1ccn2C,i
CCOc1ccc(OCC(=O)Nc2ccc3oc(C)nc3c2)cc1,i
Cc1ccc(Cn2c(CN3CCC(C(=O)NCc4cccnc4)CC3)cc3ccccc32)cc1,i
O=C(Nc1cccnc1)[C@@H]1C[C@@H](c2ccc(F)cc2)N(CCOc2ccccc2)C1,i
SMILES,KDM5B inhibitor
CC(=O)c1ccc(N2CCN(C(=O)c3csc(-c4ccc(C(C)C)cc4)n3)CC2)cc1,i
CCC(C)(C)C1CCC(NC(=O)C(=O)Nc2ccccc2F)CC1 (centres undefined),i
Cc1cc(C)n2nc(CC(=O)NCc3cc(-c4ccco4)on3)nc2n1,i
CCCS(=O)(=O)N1CC[C@@H](CC(=O)O)[C@@H](CC2=NCCc3cc(OC)ccc32)C1,32µM*
COc1ccc(C(C)=O)cc1-c1cccc(C(F)(F)F)c1,i
Cn1c(=O)[nH]c(=O)c2c1nc(N1CCN(Cc3ccccc3F)CC1)n2Cc1ccccc1F,i
O=C(Nc1ccccc1C(=O)NCc1cccnc1)c1ccccc1Cl,i
Cc1cccc(OCC(=O)NC2CCN(c3cc(C(F)(F)F)ncn3)CC2)c1,i
CN(C)[C@H]1CCCCN(C(=O)CCc2ccc(-c3ccc(Cl)cc3)[nH]2)C1,32µM*
Cc1ccc(-c2nnc([C@H]3CCN(c4nccc(C(F)(F)F)n4)C3)o2)cc1,20µM*
COc1ccc(NC(=O)CCc2c(C)c3ccc(OC)c(C)c3oc2=O)c(OC)c1,i
Cc1ccc(CN2CC3(C2)NC(=O)c2ccccc2O3)cc1,i
CCc1ccc(NC(=S)N(CC)c2ccccc2)cc1,i
O=C(Cn1ccc2ccc(Cl)cc21)NCc1ccccc1,i
O=C(Nc1ccc(Cl)cc1)c1cc2n(n1)CC(c1ccc3c(c1)OCO3)OC2 (centres undefined),28µM*
O=C1CC2(CCN(C(=O)c3ccccc3)CC2)Oc2ccccc21,32µM*
CCN(CC)C(=O)Cc1n[nH]c(=O)c2ccccc12,i
CC(C)(C)c1nc(C(=O)NCc2ccc(F)cc2)n2ccncc12,100µM*
COc1cc(C(=O)OCCOc2ccccc2F)cc(OC)c1OC,i
COc1ccc(CCC(=O)N2C[C@@H]3CCCN4CCC[C@@H]([C@H]34)[C@H]2CCCC(=O)N2CCOCC2)cc1,i
CCN1C(=O)C2(CCN(S(=O)(=O)CC)CC2)c2ccccc21,i
Cc1cccc(-c2nc(CS(=O)CC(=O)NCc3ccc(Cl)cc3)c(C)o2)c1 (centres undefined),i
COc1ncccc1-c1nc(-c2c(C)noc2C)cc2c1cc(C)n2C,i
CCOc1ccccc1NC(=O)Nc1ccc(CN2CCOCC2)cc1,i
Cn1nccc1C(=O)N1C[C@@H](COCC2CC2)[C@H](c2ccccn2)C1,i
SMILES,KDM5B inhibitor
Cc1nc(CCN(C)c2nc(C3CCCC3)nc3c2cnn3C)no1,i
O=C(C1CCCC1)N1Cc2ccccc2NC(=O)C12CCNCC2,i
CCn1cc(-c2ccncc2)cc1C(=O)NCc1ccc(SC)cc1,i
CC1(C(=O)Nc2ccccc2)CN(Cc2ccccc2)Cc2ccc(N3CCOCC3)nc21 (centres undefined),13µM*
Cc1ccc(C)c(NC(=O)CCCc2ccccc2)c1,i
O=C(c1ccc(F)c(F)c1)N1C[C@@H](CO)[C@H](c2nc(C3CC3)no2)C1,i
COc1ccc(CC(=O)N2CC[C@@H](CC(=O)O)[C@@H](CCN3CCN(c4ccc(F)cc4)CC3)C2)cc1,i
COc1ccc(C(=O)N2CCOCC3(CN(Cc4ccccc4)C3)C2)cc1,i
Cc1cc(Cl)cc(C)c1OCC(=O)NCc1cccc(NC(=O)C2CC2)c1,i
CN1CCN(C(=O)C[C@@H]2CCNC[C@@H]2Cc2cc(-c3ccc(C(C)(C)C)cc3)on2)CC1,i
COCCn1cnc2ccc(-c3cccc(O)c3)nc2c1=O,i
COCC(=O)Nc1ccc(-c2c(-c3cccc(OC)c3)nn(-c3ccccc3)c2OC(C)=O)cc1,28µM*
CN(C)c1ccc(CN2CCc3nc(C4CC4)nc(-c4ccc(O)cc4)c3CC2)cc1,i
COc1cc(=O)n2c(c1C(=O)NCc1cccc(C(F)(F)F)c1)CCCC2,i
O=C(CCc1c[nH]c2ccccc12)NCC(F)(F)F,i
CO[C@@H]1COCC[C@H]1NC(=O)CCc1ccc(-c2ccc(Cl)cc2)[nH]1,28µM*
Cc1ccccc1-c1nn(-c2ccc(F)cc2F)cc1CN1CCCC1CCO (centres undefined),i
CN1C(=O)c2cccn2CC1CNC(=O)c1cccn1C (centres undefined),i

# High-throughput results: PubChem, National Center for Advancing Translational Sciences (NCATS)
